Source: PubChem (National Center for Advancing Translational Sciences (NCATS))
Cycloheximide cs = counter-screen hit for Shiga toxin inhibitors, cycloheximide | cell reporter, cycloheximide protein synthesis inhibition counterscreen | max response, % | 300,000 tested, 12% active | AID 2314; in the data active = max response mostly above about 13%, no sharp cut-off; inactive = mostly below about 14%; also: read at 38.3 µM for the half of the compounds with a filed dose
NS1 function inh = inhibitors of influenza NS1 protein function; Potency, µM (series often up to 46.1 µM); 270,000 tested, 0.4% active; AID 2326; also: actives are rising curves; nearly all actives have a fitted effect of over 50% in size
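A cell-based growth assay was used: compounds that relieve NS1-induced slow growth of budding yeast raise OD600. Assay medium was yeast nitrogen base with ammonium sulphate and -URA supplement, pH 6.0, with 2% galactose.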
SARS PLP yeast = SARS-CoV PLP inhibition in yeast; 330,000 tested, 0.19% active; S. cerevisiae expressing SARS-CoV PLpro, growth rescue; Potency, µM (titrated, usually from 32.9 µM), hits mostly activators; also: nearly all actives have a fitted effect of over 55% in size
Shiga inhibitor = inhibitors of Shiga toxin in Vero cells. Vero cells, Shiga toxin protein synthesis inhibition reporter. inhibition, % at 38.7 µM. 290,000 tested, 9.2% active; in the data active = inhibition mostly above about 28%, no sharp cut-off; inactive = mostly below about 43%
Hits are given with their value; i = inactive; ? = inconclusive; nt = no result shown; ! = not confirmed by another sample; [ ] = remark or other dose. Rows were chosen to be rich in hits. Some 12% of all compounds tested hit in one or more screens of this group. Unless noted, calls follow the shape of the full dose curve.

SMILES | Cycloheximide cs | NS1 function inh | SARS PLP yeast | Shiga inhibitor
CN(C)S(=O)(=O)c1ccc(C(=O)NNC(=O)C2COc3ccccc3O2)cc1 (centres undefined) | i | nt | i | i
Cc1cc2c(s1)c1cnn(Cc3ccc(F)c(F)c3F)c(=O)c1n2C | i | nt | nt | i
Cc1[nH]nc(N=CC2=C(O)CC(c3ccco3)CC2=O)c1-c1ccccc1 (centres undefined) | 14 | i | i | i
CCC1(c2ccc(F)cc2)NC(=O)N(CC(=O)NC2CCCC(C)C2C)C1=O (centres undefined) | nt | nt | i | nt
O=c1c(-c2ccccc2)c1-c1ccccc1 | 65 | nt | i | 104
Cc1ccc(NC(=O)CN2CCOCC2)cc1 | i | i | i | i
O=C(NCc1ccc(OC(F)(F)F)cc1)C1CC(c2ccccc2[N+](=O)[O-])=NO1 (centres undefined) | i | i | i | i
CCOc1cc(/C=N/Nc2nncc(-c3ccccc3)n2)ccc1O | i | nt | i | i
CCN1CC(CNC(=O)c2ccc3nc(Cc4cccc(Cl)c4)oc3c2)CC1=O (centres undefined) | i | i | ? | i
O=C(COC(=O)c1ccccc1F)NC1CCCC1 | 37 | i | i | 36
O=C(O)c1ccc(/C=N/Nc2cccc(C(F)(F)F)c2)cc1 | 56 | nt | i | 120
COc1ccc(C(=O)/C=C/c2cc(OC)c(O)c(OC)c2)c(F)c1 | i | i | i | i
Cc1ccccc1C(=O)NC(=S)Nc1ccc(N2CCOCC2)cc1 | 11.3 | nt | i | i
O=C(CNC(=O)c1cccnc1)N/N=C/c1ccc(O)cc1O | 13 | i | i | i
Cc1ccc(CNS(=O)(=O)/C=C/c2ccc3c(c2)OCO3)cc1 | i | i | i | i
O=C(O)c1cccc(NC(=S)N/N=C/c2cccc(O)c2)c1 | i | nt | i | i
Cc1cc(C(=O)CSc2nnnn2-c2ccc(O)cc2)c(C)n1C | 25 | nt | i | 66
CCOc1ccc(C2CC(c3ccc(OC)c(OC)c3)n3nc(N)nc3N2)cc1 (centres undefined) | i | i | ? | i
COc1cccc(NC(=S)NCc2ccccc2)c1 | 21.7 | i | i | 33.0
COc1ccc(/C=C2/SC(=S)N(CCC(=O)N3CCN(C)CC3)C2=O)cc1 | i | i | i | i
Cc1ccc(CNC(=O)C2CC(c3cccc([N+](=O)[O-])c3)=NO2)o1 (centres undefined) | 33.0 | i | i | 64.5
Cc1ccc(S(=O)(=O)CCN2CCC(n3cccc3)CC2)cc1 | i | i | i | i
Cc1c(-c2ccc(Br)cc2)nc2ccccn12 | 29.2 | i | i | 49.3
CC(=O)c1ccc(N2CCN(C(=O)c3ccc(-c4ccccc4)cc3)CC2)cc1 | i | i | i | i
Fc1cccc(CSc2nc3ncccc3[nH]2)c1 | 51.3 | i | i | 94.4
SMILES | Cycloheximide cs | NS1 function inh | SARS PLP yeast | Shiga inhibitor
COc1ccc(NC(=O)Nc2c(C)n(C)n(-c3ccccc3)c2=O)c(OC)c1 | i | i | i | i
CCOc1ccccc1/C=N/NC(=O)c1cc(C(C)C)[nH]n1 | 36.4 | i | i | 65.5
CC(C)(C)c1ccc(/C=N/N2C(=O)CSC2=S)cc1 | 16 | i | i | i
CCOC(=O)[C@@H]1[C@H]2COc3cc(OC)ccc3[C@@H]2N2C(=O)N(c3ccccc3)C(=O)[C@]12C | nt | nt | i | nt
COc1ccc(N2CCN(C(=O)CCNS(=O)(=O)c3cccs3)CC2)cc1 | i | i | i | i
Cc1cc(N2CCOCC2)ccc1/C=C1\NC(=O)N(CC(=O)Nc2ccc(F)cc2)C1=O | 23 | i | i | 91
COc1ccc(-c2csc(NC(=S)NC(=O)/C=C/c3ccco3)n2)cc1OC | i | i | i | i
CC(=O)NC(CC(C)C)C(=O)NC(Cc1ccccc1)C(N)=O (centres undefined) | 8.8 | i | i | i
Cc1cccc(C)c1OCc1cc(C(=O)NCC2CC2)no1 | 10 | i | i | i
O=C(Nc1cccc(-c2cn3ccccc3n2)c1)c1cnccn1 | i | i | i | i
CC(C)n1cc(-c2nc(C(=O)NN)cs2)c(=O)n(Cc2ccccc2)c1=O | i | ? | i | i
Cc1cc(N2CCOCC2)nc2ccc(Cc3ccc4nc(N5CCOCC5)cc(C)c4c3)cc12 | nt | i | nt | nt
Cc1cc(C)cc(NS(=O)(=O)c2ccc(NC(=S)Nc3ccccc3)cc2)c1 | 14 | i | i | i
O=C(Nc1ccc(CN2CCOCC2)cc1)c1ccc(Br)o1 | 43.3 | i | i | 68.7
C=CCOc1ccccc1CN(C(=O)CCl)c1ccc2c(c1)OCO2 | 17 | i | i | 49
CC1(C)CC(=NNC(=O)c2n[nH]c3c2CCC3)CC(C)(C)N1 | i | i | i | i
Cc1cc([N+](=O)[O-])ccc1NC(=O)CCC(=O)N1CCCCCC1 | i | i | i | i
CC(C)c1ccc(N(CC(=O)NCc2ccc(F)cc2)C(=O)c2snc(C(N)=O)c2N)cc1 | i | i | i | i
CCCC1CCC(=NNS(=O)(=O)c2ccc(C)c([N+](=O)[O-])c2)CC1 (centres undefined) | i | i | i | i
Cc1cc(C)n2nc(C(=O)Nc3ccc4c(c3)OCO4)cc2n1 | 34 | i | i | 70
CCOC(=O)C1(CCc2ccccc2)CCN(C(=O)CCc2cnccn2)CC1 | 24 | i | i | 55
COc1ccc(CNc2nc3ccccc3n2C)c(O)c1 | 39 | ? | i | 69
CCC(=O)Nc1cc2nn(-c3ccc(OC)cc3)nc2cc1C | 52 | i | i | 90
Cc1ccc(-c2ccc(/C=N/O)o2)cc1[N+](=O)[O-] | 34.6 | nt | i | 60.8
O=C1Nc2ccc(F)cc2C12Nc1ccccc1-c1nnc(SCc3ccccc3F)nc1O2 (centres undefined) | i | i | i | i
SMILES | Cycloheximide cs | NS1 function inh | SARS PLP yeast | Shiga inhibitor
Cc1csc(NC(=O)/C=C/c2ccco2)n1 | 25.2 | i | i | 34.7
Clc1ccc(Sc2ccccn2)cc1 | i | i | i | nt
Cc1ccc(-c2cc3nc(-c4ccc(Br)cc4)cc(N)n3n2)cc1 | i | i | i | i
COc1ccc(Cn2c(C3CC3)nc3ccc(NC(=O)C4CC4)cc3c2=O)cc1 | 24 | i | i | 84
Cc1nc(CSc2nnc(C)s2)cs1 | i | i | i | i
CC(=O)Nc1ccc(S(=O)(=O)N(C)CC(=O)Nc2nc3ccccc3[nH]2)cc1 | nt | nt | i | nt
COc1ccccc1OCC#CCSc1ncccn1 | 24 | i | i | i
COc1ccc(NS(=O)(=O)c2cccc(C(=O)NNC(=O)c3cc(S(N)(=O)=O)ccc3OC)c2)cc1 | nt | nt | i | nt
COc1ccc(/C(C)=N/NC(=O)c2nc(C)cc(C)n2)cc1 | 32.4 | i | i | 50.2
O=C(CNCC1CCCO1)Nc1ccc(N2CCCCCC2)cc1 (centres undefined) | 23 | i | i | 43
O=C(N/N=C/c1ccc([N+](=O)[O-])s1)C(O)c1ccccc1 (centres undefined) | 16 | i | i | i
Oc1cccc(/C=N\Nc2nncc(-c3ccccc3)n2)c1 | 64 | i | i | 50
Cc1ccccc1C(=O)N=c1sccn1C | 13 | i | i[6.58 µM] | i
O=C(NCc1ccco1)Oc1ccccc1 | i | i | nt | i
CC(=O)c1c(C)nc2ccc([N+](=O)[O-])cc2c1-c1ccccc1 | i | i | i | i
C=CCNc1ncnc2c1[nH]c1ccc(C)cc12 | 43 | i | i | 79
Cc1ccc(/C=C/C(=O)NC2CCCCCCC2)o1 | 40.5 | i | i | 73.6
Cc1ccc(-c2ccc(C(=O)NCc3ccc(Cl)cc3)o2)c2ccccc12 | i | i | i | i
O=C1C(Cc2ccc3[nH]ccc3c2)NC(=S)N1c1ccccc1 (centres undefined) | i | i | i | i
CCOC(=O)N1CCN(C(=O)CSc2ccc(-c3ccccc3OC)nn2)CC1 | i | nt | i | i
Cc1ccc(NC(=O)Nc2nnc(Cc3ccc([N+](=O)[O-])cc3)s2)cc1C | 18.4 | i | i | i
O=C(CSc1nnc(NC(=O)c2ccccc2F)s1)Nc1ccccc1F | 35 | i | i | 70
O=C(CSc1ccccn1)Nc1ccc2c(c1)OCO2 | 34 | i | i | 101
CCOc1cc(-c2cc(-c3ccccc3)nc(N)c2C#N)ccc1O | i | i | i | i
C[C@H](CO)N1C[C@H](C)[C@@H](CN(C)Cc2ccc(C(=O)O)cc2)Oc2ccc(NC(=O)Cn3cnnn3)cc2C1=O | nt | nt | i | nt
